The panel holds about 83,000 compounds, 20% with a hit somewhere; the sample as a whole holds those more often.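 Activity criterion: percent growth below 10, measured after cells in 96-well plates were exposed to a single compound concentration for 48 hours.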 Values without a mark were called inactive. Calls of active or inactive are those of the source.
How the values were obtained:
Assay in all cases: NCI-60 one-dose screen, 48 h (100 = growth as untreated, 0 = no growth, -100 = all killed)
Conditions in all cases: 10 µM unless noted
SR leukemia = test system: SR leukemia
RPMI-8226 leukemia = test system: RPMI-8226 leukemia
OVCAR-8 ovarian = test system: OVCAR-8 ovarian
OVCAR-5 ovarian = test system: OVCAR-5 ovarian
OVCAR-4 ovarian = test system: OVCAR-4 ovarian
SK-OV-3 ovarian = test system: SK-OV-3 ovarian
IGROV1 ovarian = test system: IGROV1 ovarian
OVCAR-3 ovarian = test system: OVCAR-3 ovarian
HS 578T breast = test system: HS 578T breast
NCI/ADR-RES ovarian = test system: NCI/ADR-RES ovarian
T-47D breast = test system: T-47D breast
MDA-MB-435 melanoma = test system: MDA-MB-435 melanoma
SW-620 colon = test system: SW-620 colon
MCF7 breast = test system: MCF7 breast
HCT-116 colon = test system: HCT-116 colon
HCC-2998 colon = test system: HCC-2998 colon
KM12 colon = test system: KM12 colon
BT-549 breast = test system: BT-549 breast

Structure (SMILES)	growth (SR leukemia)	growth (RPMI-8226 leukemia)	growth (OVCAR-8 ovarian) [%]	growth (OVCAR-5 ovarian) [%]	growth (OVCAR-4 ovarian) [%]	growth (SK-OV-3 ovarian) [%]	growth (IGROV1 ovarian)	growth (OVCAR-3 ovarian) [%]	growth (HS 578T breast) [%]	growth (NCI/ADR-RES ovarian)	growth (T-47D breast)	growth (MDA-MB-435 melanoma) [%]	growth (SW-620 colon)	growth (MCF7 breast)	growth (HCT-116 colon)	growth (HCC-2998 colon) [%]	growth (KM12 colon) [%]	growth (BT-549 breast) [%]
Cc1cccc(C)c1N=c1oc2ccc(Cl)cc2nc1-c1ccccc1O	51.9%	82.9%	91.4	81.3	78.4	92.8	88.3%	102	84.3	86.4%	37.8%	99.3	91%	67.9%	76.6%	93.8	98.9	–
Cc1cccc(NC(=O)Nc2ccc(-n3cnc4cc(-c5ccc(O)cc5)ccc43)cc2)c1	19.7%	12.4%	17.6	76.8	27.4	60.3	33.2%	20.4	82	39.5%	4.01% (active)	25.9	–	16.9%	16.1%	63.6	13	70.8
COc1ccc(/C=C2\Oc3cc(OCCCCCN4CCCCC4)ccc3C2=O)cc1OC	-26.1% (active)	76.1%	83.3	95.9	48.1	104	94.3%	82.8	93.8	84%	72.4%	99.2	-61.3% (active)	70.9%	-51.2% (active)	94.7	80.4	–
C=C(CBr)[C@@H]1CC[C@]2(COC(C)=O)CC[C@]3(C)[C@H](CC[C@@H]4[C@@]5(C)CCCNC(C)(C)[C@@H]5CC[C@]43C)[C@@H]12	10%	7.96% (active)	40.4	87.3	50.8	72.5	60.1%	33.7	73.7	48.9%	25.9%	54.5	31.5%	21.5%	15.3%	50.8	41.9	–
COc1cc2nc(-c3ccc(C(F)(F)F)cc3)cc(OCCN3CCCCC3)c2cc1OC	19.2%	42.3%	78.2	58.4	81.8	83.7	46.5%	89.7	74.7	63.1%	85.1%	90.5	98.8%	79.5%	45.8%	76.7	–	–
O=C(/C=C/c1ccc(Cl)cc1)c1ccc(NC(=O)N2CCN(c3cc4c(cc3F)c(=O)c(C(=O)O)cn4C3CC3)CC2)cc1	22%	79.1%	65.3	103	99.2	99.1	89.2%	93.8	86.7	99.8%	76.4%	98.8	–	22.6%	11.8%	102	85.8	52.2
Oc1c(Cl)cc(Cl)c(Cl)c1CNCCNCc1c(O)c(Cl)cc(Cl)c1Cl	1.15% (active)	18%	11.3	54	22.6	22	16.4%	19.1	57.7	4.33% (active)	20.2%	37.1	–	15.6%	13.9%	25.2	24	–
O=C1c2ccccc2C(=O)c2c([N+](=O)[O-])ccc(Cl)c21	54%	81.8%	75.2	135	62.2	112	71.5%	57.1	98.8	–	46.7%	106	28.9%	71.7%	63.6%	104	79.1	88.5
CC(=O)OC[C@]12CC[C@@H](C(=O)CBr)[C@@H]1[C@H]1CC[C@@H]3[C@@]4(C)CC[C@H](OC(C)=O)C(C)(C)[C@@H]4CC[C@@]3(C)[C@]1(C)CC2	4.82% (active)	91.4%	81.9	102	94	90	-1.69% (active)	101	101	–	85.3%	93.3	100%	89%	88.2%	111	97.7	84
NS(=O)(=O)c1ccc(CCN2C(=O)C=CC2=O)cc1	91.6%	102%	104	106	97.7	110	104%	106	108	–	99.5%	108	106%	94.4%	99.7%	95.2	104	111
CC(=O)Nc1ccc(-c2ccc3c(c2)NC(=O)/C3=C\c2ccc[nH]2)cc1	36.5%	94.4%	99.8	73	102	121	96.6%	104	–	96.7%	37.5%	90.6	96.4%	9.83% (active)	104%	104	45.4	83.5
CCOC(=O)c1cc(C(=O)c2ccc(Br)cc2)n2ccc(/C=C/c3cc[n+](CC(=O)c4ccc(OC)cc4)cc3)cc12	-2.64% (active)	45.7%	59.9	102	86.7	114	86%	102	129	–	90.1%	101	48.6%	-9.87% (active)	37.7%	95.1	99.2	109
COc1ccc(C(=O)/C=C/c2cc3ccccc3n3nnnc23)cc1	92.3%	98.7%	109	108	106	102	109%	113	–	113%	92.1%	103	113%	94.7%	106%	111	109	99.2
CCOC(=O)c1ccc2c(c1)ncn2-c1ccc(NC(=O)Nc2cccc(C)c2)cc1	19.9%	45.5%	83.8	85.5	75.7	97.5	98.9%	96.9	84.1	–	31.2%	77.6	81.6%	54.7%	57.2%	90.6	27.7	115
OCc1cnccc1NCCCCOc1ccc(Oc2ccccc2)cc1	31.7%	24.7%	65.1	84.1	63.2	87.2	72.7%	66.6	59.6	–	35.4%	59.9	49.2%	33.2%	31.3%	89.6	64.8	62.6
CCOc1ccc(/C=N/Nc2cc(C)nc3ccc(Br)cc23)cc1	2.09% (active)	71.4%	90.6	89.2	91.8	90.8	96.2%	105	101	–	89.2%	92.6	55.2%	75.8%	36.6%	100	84.6	91.3
C#CCNC(=O)[C@]1(C)CC[C@]2(C)CC[C@@H]3C(=CC[C@H]4[C@@]3(C)CC[C@H]3C(C)(C)C(=O)CC[C@]43C)[C@@H]2C1	55.9%	69.1%	96.8	102	91.4	92.1	60.1%	95.7	126	–	77.1%	97.3	105%	83.3%	81%	101	92.3	101
COc1cccc2c1c1nc3cc(C)c(C)cc3nc1n2CCN(C)C	3.48% (active)	-8.21% (active)	26.4	28.7	35	39	5.59% (active)	32.6	54.4	–	30.1%	31.3	12.6%	4.64% (active)	14.4%	44.6	29.2	–
